From PubChem BioAssay
This is a sample that favours compounds with a hit; in the whole collection about 2.3% have one here.
aSyn 5UTR inh: MLPCN primary screen, SNCA 5' untranslated region | inhibition, % (tested at 7.5 µM) | AID 1813, 2009 | 300,000 tested, 0.82% active | alpha-synuclein 5'UTR reporter, inhibitor activity; in the data active = inhibition above about 60%; inconclusive = no clear call, values can overlap the other calls;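 also: H4 neuroglioblastoma cells stably carrying SNCA 5'UTR luciferase fusion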
Jurkat NFkB inh: inhibitors of induced NF-kB luciferase reporter, primary screen, TCR NF-kB activation inhibitor project, cell-based, luminescence, uHTS. Jurkat, PMA/ionomycin-induced NF-kB luciferase reporter. inhibition, % at 4 µM. 330,000 tested, 0.53% active; in the data active = inhibition above about 50%
TAG inh: inhibitors of triacylglycerol accumulation, primary screen, cell-based, uHTS, fluorescence, H9c2; H9c2 cells, Nile Red lipid (TAG) fluorescence; cells loaded with 200 µM oleic acid; inhibition, % at 12.5 µM; 230,000 tested, 0.66% active;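 active = pattern-corrected inhibition of lipid staining of at least 50% with the nuclear-stain viability signal not falling by more than 50%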
Gli-Sufu antag: Gli-Sufu pathway antagonists, primary screen, luciferase luminescence, Sufu-KO-LIGHT cells, uHTS; 340,000 tested, 0.74% active; AID 588413, 2011; Sufu-KO-LIGHT fibroblasts, Gli luciferase reporter luminescence; inhibition, % at 5 µM;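 active = inhibition above about 55%, limit read from the data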
697 NFkB inh: inhibitors of PMA/ionomycin-induced NF-kB reporter, 697 cells, primary screen, B-cell NF-kB inhibitor project, cell-based, luminescence, uHTS | AID 435022, 2010 | 697 B-cell NF-kB luciferase reporter, 16 h | inhibition, % at 4 µM | 330,000 tested, 0.33% active; in the data active = inhibition above about 35%
Shn3 3UTR inh: reduction of Shn3 3'UTR firefly luciferase signal, primary screen, Schnurri-3 inhibitor project, cell-based, Clone20 osteoblasts, set 2 | Clone20 osteoblast Shn3 3'UTR firefly luciferase, 24 h | inhibition, % at 12.5 µM | 360,000 tested, 0.52% active;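 active = mean inhibition of at least 75% with every replicate also reaching 75%; inconclusive = mean inhibition at least 75% but some replicate below; inactive = mean inhibition below 75%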
A number is an active result; 0 = inactive; ? = inconclusive; - = no result shown.

SMILES | aSyn 5UTR inh | Jurkat NFkB inh | TAG inh | Gli-Sufu antag | 697 NFkB inh | Shn3 3UTR inh
c1csc(CNc2ncnc3sccc23)c1 | 0 | 0 | - | 0 | 0 | 89.2
O=c1c2c(-c3ccccc3)csc2nc2c3ccccc3c(NCCN3CCOCC3)nn12 | 0 | - | 100 | 0 | - | 0
O=C(Oc1ccc(-c2csnn2)cc1)c1cccs1 | 0 | 0 | 0 | 0 | 0 | 0
CC(C)(C)c1ccc(Oc2ccc(N)cn2)cc1 | 87 | 0 | 0 | 0 | 0 | 0
Cc1ccc(S(=O)(=O)Nc2cc(Cl)c(O)c3ncccc23)cc1 | 77 | 0 | 0 | 69 | 0 | 0
CCN(CC)S(=O)(=O)c1ccc(C(=O)Nc2nnc(COC)o2)cc1 | 0 | 0 | 0 | 0 | 0 | 0
COc1ccc(Oc2c(C)oc3c(CN(C)C)c(O)ccc3c2=O)cc1 | 0 | 0 | - | 0 | 0 | 0
COc1ccc(C(=O)NNC(=O)CSc2nnc3ccccn23)cc1OC | - | 0 | 0 | 0 | 0 | 0
CC(=O)CSc1nsc(SCC(C)=O)c1C#N | 0 | 0 | 0 | 0 | 0 | 0
Cc1nc(Nc2cnc(/C=C/c3cc(C(=O)Nc4cccc(C(F)(F)F)c4)ccc3C)cn2)cc(N2CCNCC2)n1 | 81 | 0 | - | 0 | 0 | -
CCN(CC1CCCO1)C(=O)CCc1nnc(CCc2ccccc2)o1 (stereo not drawn) | - | - | 0 | - | - | 0
COc1ccc2nc(C)cc(Nc3ccccc3OC)c2c1 | - | - | 0 | - | - | 0
CN(C)S(=O)(=O)c1cccc(CSCc2cccc(S(=O)(=O)N(C)C)c2)c1 | 0 | 0 | - | 56.5 | 0 | 0
Oc1[nH]c2c(Cl)cc(Cl)cc2c1N=NC(=S)NCC1CCCO1 (stereo not drawn) | 79.3 | 0 | - | 0 | 0 | 0
C[n+]1c2n(c3ccccc31)N=C(c1ccc(Br)cc1)CS2 | 0 | 0 | 0 | 68 | 0 | 0
COc1ccc2[nH]c3c(NCCC4=CCCCC4)ncnc3c2c1 | 0 | - | 0 | 67.6 | - | 0
Cc1nc(N2CCC(C)CC2)c2c(C)c(C(=O)Nc3cccc(C(F)(F)F)c3)sc2n1 | 0 | 0 | 0 | 0 | 0 | 0
O=C(/C=C/c1ccco1)Oc1cc(Br)cc(/C=N/NC(=O)c2ccccc2O)c1 | 95.9 | - | - | 0 | - | 94.4
CCC(C)Sc1cc(-c2nc3ccc(C)cn3c2NCc2ccccc2)ccc1OC (stereo not drawn) | 0 | - | 0 | 66 | - | 97
C/C(CC(=O)NCCCN1CCOCC1)=N\NC(=O)COc1cccc2ccccc12 | 0 | 0 | - | 0 | 0 | 0
CC(C)CC(NC(=O)c1ccc(Cl)cc1)C(=O)OCC(=O)c1ccc2c(c1)NC(=O)CO2 (stereo not drawn) | 96.0 | 0 | 0 | 0 | 0 | 87.5
O/N=C/c1ccccc1OCc1ccccc1F | 0 | 0 | - | 0 | 0 | 0
COc1cc(CC(=O)OC2CCOC2=O)cc(OC)c1OC (stereo not drawn) | 0 | 0 | 0 | 0 | 0 | 0
CCOC(=O)c1cc2c(=Cc3ccc(N(C)C)cc3)c3ccccc3n2[n+]1C | - | - | 0 | 75.8 | - | ?
FC(F)Sc1ccc(-n2cc(-c3ccc(Cl)cc3)[n+]3c2CCC3)cc1 | 0 | 0 | - | 0 | 0 | 0
SMILES | aSyn 5UTR inh | Jurkat NFkB inh | TAG inh | Gli-Sufu antag | 697 NFkB inh | Shn3 3UTR inh
COc1ccc(C)cc1NC(=O)C1CCN(S(=O)(=O)c2c(C)noc2C)CC1 | 0 | 0 | - | 0 | 0 | 0
CCOC(=O)N1CCC(NC(=O)c2cc3cc4cc(OC)ccc4nc3o2)CC1 | 0 | 0 | 0 | 0 | 0 | 0
CCN(CC)CCNC(=O)c1cc2c(=O)n(C)c3ccccc3c2s1 | 0 | 0 | - | 0 | 0 | 0
C#CCN(C)Cc1ccccc1 | 0 | 0 | 0 | 0 | 0 | 86.1
O=C(CN1C(=O)c2ccccc2S1(=O)=O)c1ccc(O)c(O)c1 | 63.5 | 0 | 0 | 0 | 0 | -
Cc1ccccc1-c1noc(CCC(=O)NC2CCCCC2)n1 | 0 | 0 | - | 0 | 0 | 0
CC(C)C(=O)NC(c1ccco1)c1ccc2cccnc2c1O (stereo not drawn) | 63.1 | 0 | 71.6 | 0 | 0 | 0
